± gives the standard deviation of the averaged measurements.
tested on: DLD1; assay: cell viability (CellTiter-Glo) relative to plate median (fraction of plate median); higher = more viable cells; details: 5 µM; treatment time 24 h; reporter: 7TFP
Summary of the method: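 Colorectal cancer lines with stably integrated lentiviral TCF/Wnt firefly luciferase reporters received library compounds at a final 5 µM, 24 h after seeding into 384-well plates, for a 24 h exposure. Reported figures are plate-median-normalised firefly luciferase or CellTiterGlo luminescence per well. They average two independent replicates.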

SMILES | cell viability
Nc1nc(=O)c2[nH]c(=O)cnc2[nH]1 | 1.01 ± 0.14
CC#C[C@]1(O)CC[C@H]2[C@@H]3CCC4=CC(=O)CCC4=C3[C@@H](c3ccc(N(C)C)cc3)C[C@@]21C | 0.972 ± 0.023
CC1(C)C=Cc2cc3ccc(=O)oc3cc2O1 | 0.979 ± 0.087
CN(C)CCOc1ccc(/C(=C(/CCCl)c2ccccc2)c2ccccc2)cc1 | 0.947 ± 0.034
CC(C)(C)CC(C)(C)c1ccc(O)c(Cc2ccc(Cl)cc2Cl)c1 | 0.987 ± 0.075
CC(=O)N[C@@H](CS)C(=O)O | 0.994 ± 0.037
Cn1c(=O)c2nc[nH]c2n(C)c1=O | 0.996 ± 0.13
CC(C)CC(NC(=O)OCC1c2ccccc2-c2ccccc21)C(=O)O (stereo in doubt) | 1.06 ± 0.057
C=C1C(=O)[C@]23[C@H](CC[C@@H]1[C@@H]2O)[C@]12CO[C@@]3(O)[C@H](O)[C@H]1C(C)(C)CC[C@@H]2O | 0.931 ± 0.058
O=c1cc(CO)occ1O [Kojic acid (Biofocus)] | 0.943 ± 0.08
c1coc(CNc2ncnc3[nH]cnc23)c1 | 0.913 ± 0.09
CC(=O)O[C@H]1CC[C@]2(C)C(C[C@@H](OC(C)=O)[C@]3(C)C4=CC(=O)O[C@H](c5ccoc5)[C@@]4(C)CCC23)C1(C)C (stereo partly drawn) [3-DEOXO-3beta-ACETOXYDEOXYDIHYDROGEDUNIN] | 1 ± 0.057
NCCNCCNCCN | 1.03
CCCc1nn(C)c2c(=O)[nH]c(-c3cc(S(=O)(=O)N4CCN(C)CC4)ccc3OCC)nc12 | 1 ± 0.067
Oc1c(Cl)cc(Cl)c2cccnc12 | 0.9925 ± 0.00071
CC(C)CCC[C@@H](C)[C@H]1CC[C@H]2[C@@H]3CC(=O)[C@H]4C[C@@H](O)CC[C@]4(C)[C@H]3CC[C@]12C [5alpha-CHOLESTAN-3beta-OL-6-ONE] | 0.985 ± 0.05
C[C@H](N)[C@H](O)c1cccc(O)c1 | 0.955 ± 0.052
CC(C(=O)O)c1cccc(Oc2ccccc2)c1 (configuration not stated) | 0.968 ± 0.088
Clc1ccc(CSC(Cn2ccnc2)c2ccc(Cl)cc2Cl)cc1 (configuration not stated) | 1.01 ± 0.015

SMILES | cell viability
CC(=O)O[C@]1(C(C)=O)CC[C@H]2[C@@H]3C=C(Cl)C4=CC(=O)[C@@H]5C[C@@H]5[C@]4(C)[C@H]3CC[C@@]21C | 1 ± 0.035
CC(=O)OC1CCC2(C)C(=CCC3C2CCC2(C)C(C(C)CCCC(C)C)CCC32)C1 (configuration not stated) | 1.04 ± 0.021
CCC(=O)C1(C)OC1C(C)CC(C)C1OC(=O)CC2(O)CC=C(C)C(O2)/C(C)=C/CCCC(OC2CC(OC(N)=O)C(O)C(C)O2)/C=C/C(C)C(O)C1C (configuration not stated) [Irumamycin] | 1.07 ± 0.099
CC(=O)O[C@@H]1CC2C(C)(CC[C@H](O)C2(C)C)C2CC[C@]3(C)C(=CC(=O)O[C@H]3c3ccoc3)C21C (stereo partly drawn) [3beta-HYDROXYDEOXODIHYDRODEOXYGEDUNIN] | 1 ± 0.028
CCCc1nc(C(C)(C)O)c(C(=O)OCc2oc(=O)oc2C)n1Cc1ccc(-c2ccccc2-c2nnn[nH]2)cc1 | 0.99 ± 0.015
CCOc1ccc(Cc2nccc3cc(OCC)c(OCC)cc23)cc1OCC | 0.876 ± 0.016
Cc1ccc(Cl)c(Nc2ccccc2C(=O)O)c1Cl | 1.04 ± 0.067
C=C1CC[C@@H]2[C@](C)(CO)[C@H](O)CC[C@@]2(C)[C@@H]1C/C=C1/C(=O)OC[C@H]1O | 1.03 ± 0.021
C[C@@H]1O[C@@H](O[C@H]2[C@H](Oc3cc(O)c4c(c3)O[C@H](c3ccc(O)cc3)CC4=O)O[C@H](CO)[C@@H](O)[C@@H]2O)[C@H](O)[C@H](O)[C@H]1O | 1.07 ± 0.042
c1ccc2c(c1)CCCC2C1=NCCN1 (configuration not stated) | 1.02 ± 0.014
CO/N=C(\C(=O)N[C@@H]1C(=O)N2C(C(=O)OC(C)OC(C)=O)=C(COC(N)=O)CS[C@H]12)c1ccco1 (some centres not stated) | 1.03
CC1=CC(=O)CC(C)(C)C1(O)/C=C/C(C)=C\C(=O)O (mixture of isomers) [ABSCISIC ACID (cis,trans; )] | 1.05 ± 0.021
O=CN(O)CCCC(NC(=O)C(CO)NC(=O)C1COC(c2ccccc2O)=N1)C(=O)NCCC(=O)NC1CCCN(O)C1=O (configuration not stated) [Oxachelin hydrate] | 1.09 ± 0.13
Cc1cc(/C=C/c2ccc3cc(N(C)C)ccc3[n+]2C)c(C)n1-c1ccccc1 | 0.899 ± 0.057
CC(C)c1cccc(=O)c(O)c1 | 1.11 ± 0.13
CCOC(=O)c1c(C)cc(OC)cc1O | 0.947 ± 0.033
CC1=C(/C=C/C(C)=C/C=C/C(C)=C/C=C/C=C(C)/C=C/C=C(C)/C=C/C2=C(C)C(=O)[C@@H](O)CC2(C)C)C(C)(C)C[C@H](O)C1=O | 1.05 ± 0.057
CC[C@H]1OC(=O)C[C@@H](O)[C@H](C)[C@@H](O[C@@H]2O[C@H](C)[C@@H](O[C@H]3C[C@@](C)(O)[C@@H](O)[C@H](C)O3)[C@H](N(C)C)[C@H]2O)[C@@H](CC=O)C[C@@H](C)C(=O)/C=C/C(C)=C/[C@@H]1CO[C@@H]1O[C@H](C)[C@@H](O)[C@@H](OC)[C@H]1OC | 0.947 ± 0.046
